PubChem BioAssay AID588855 (National Center for Advancing Translational Sciences (NCATS), 2011)
Out of some 410,000 compounds screened, about 5,000 (1.2%) were called active. Roughly 13% stayed inconclusive and do not appear here. Only a selection was taken, and actives are over-represented in it overall. A number with no mark means an inactive call. Calls come from the whole dose curve; as a rule, active = well fitted inhibition curve with a large enough effect; inconclusive = small, poorly fitted or top-dose-only effect; inactive = no such curve, though single readings can be large or run the other way.

Experiment: qHTS for Inhibitors of TGF-b; note: nearly all actives have a fitted effect of over 65% in size
Settings: HepG2 CAGA-GFP TGF-b/SMAD3 reporter, GFP fluorescence, 18 h, TGF-beta stimulated, 500 pg/mL final; series mostly up to 46.1 µM; activity, negative = inhibition: at the top concentration
In short: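 Read-out: total well GFP (ex488/em500-530) summed from mean per-cell fluorescence. Cells: HEPG2 CAGA-GFP, 1% FBS DMEM, 18 h at 37 degrees C with 500 pg/mL final TGF-beta. Unstimulated wells served as the full-inhibition control; stimulated DMSO wells = 0%.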
% is set by controls: 0 for no effect and ±100 for the full control effect; potency is the fitted concentration of half-maximal effect.

With `CCCCCCCCCCCCn1ccc(=N)cc1` the Potency was 10000 nM (active).
In the case of `CC[C@H]1CN2CCc3cc(OC)c(OC)cc3[C@@H]2C[C@@H]1C[C@H]1NCCc2cc(OC)c(OC)cc21`, the Potency is reported as 89.1 nM (active).
In the case of `CC(=O)OC1C2(CC3N4C(=O)C5(CO)SSC4(CC31O)C(=O)N5C)OC(C)C(C)(C)C2=O` (configuration not stated), the Potency is reported as 794 nM (active).
For `CN(C)CC1Oc2ccccc2OC1(O)c1ccccc1` (configuration not stated), the Potency was 2820 nM (active).

Going from `Cc1ccc(Oc2cnn(-c3ccccc3)c(=O)c2Br)cc1` to `O=c1c2ccccc2[nH]c(=S)n1-c1cccc(Cl)c1`, the “activity, negative = inhibition” value falls from 27% to -2.46%.

First: CCC1(CC(C)c2ccccc2)C(=O)NC(=O)NC1=O (configuration not stated)
Second: O=C(COC(=O)Cc1ccccc1)Nc1ccc(F)cc1
The “activity, negative = inhibition” value of the first is higher: -0.656% for the first, -9.05% for the second.

Going from `CCOP(=S)(OCC)SCOC(=O)NCC(=O)OC` to `CN(C)C(=O)Oc1ccc(NC(=O)N2CCOCC2)cc1`, the “activity, negative = inhibition” value falls from -14.9% to -16.7%.

Going from `O=P1(Oc2ccccc2)CC(O)C(O)C(COCc2ccccc2)O1` (configuration not stated) to `OC(Cn1c2ccccc2c2ccccc21)C[n+]1ccccc1` (configuration not stated), the “activity, negative = inhibition” value falls from -2.34% to -14.8%.

Going from `O=C(NCC1=C(c2ccc3ccccc3c2)C[C@@H]2CC[C@H]1N2Cc1ccco1)c1cccs1` to `CC(=O)NCC1=C(c2ccc3ccccc3c2)C[C@@H]2CC[C@H]1N2Cc1ccco1`, the “activity, negative = inhibition” value rises from 0.825% to 15.6%.

Compared with `CNC(=S)N/N=C1\C2CN3CCN(C2)CC1(c1ccccc1)C3`, `O=C(Cc1ccccc1)N1CCN(C2CCCCCC2)CC1` is higher in “activity, negative = inhibition” value: 3.41% for the first, 6.26% for the second.

Compared with `COc1ccc2c(c1)[C@]13CCCCC1C(C2)N(C)CC3` (some centres not stated), `c1cc2c(c(NC3=NCCCS3)c1)CCCC2` is higher in “activity, negative = inhibition” value: -24.2% for the first, 10.7% for the second.

Compared with `CCOc1ccc(CNC(=O)c2cccc(Nc3nc4ccccc4n4nnnc34)c2)cc1OC`, `CCOC(=O)c1cccc(C2=C(CNC(=O)c3ccncc3)[C@H]3CC[C@@H](C2)N3Cc2ccccc2)c1` is lower in “activity, negative = inhibition” value: 63% for the first, -12.1% for the second.

Going from `COc1ccc(C2NCc3ccc4c(c3-n3cccc32)OCO4)cc1OC` (configuration not stated) to `Cc1cccc(-n2c(O)c(C=NC34CN5CN(CN(C5)C3)C4)c(=O)[nH]c2=O)c1`, the “activity, negative = inhibition” value falls from 17.7% to 5.66%.
